# Compounds with a hit are over-represented: about 12% of the library has one in this group of screens.
# HP1b chromo inh = inhibitors of HP1-beta chromodomain binding to methylated histone tails | P83916 | AlphaScreen HP1-beta / biotin-H3K9me3 peptide binding | Potency, µM (titrated, usually from 114 µM), usual class: inhibitors | 390,000 compounds, 0.56% hits | AID 540317; note: nearly all actives have a fitted effect of over 70% in size
# Target sequence (P83916 whole entry, looked up): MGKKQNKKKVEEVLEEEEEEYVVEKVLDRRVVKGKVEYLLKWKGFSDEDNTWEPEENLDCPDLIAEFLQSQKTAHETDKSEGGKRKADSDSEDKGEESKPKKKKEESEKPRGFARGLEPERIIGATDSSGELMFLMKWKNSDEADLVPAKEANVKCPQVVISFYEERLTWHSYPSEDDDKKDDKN
#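 Compound inhibition of the preformed complex between 50 nM HP1-beta and 50 nM biotinylated H3K9me3 peptide was read by AlphaScreen. Buffer was PBS pH 7.4 with 0.01% Tween-20. Incubations ran 30 min at room temperature, with 10 ug/mL donor/acceptor beads.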
# BAZ2B block = blocks human BAZ2B | Q9UIF8 | AlphaScreen BAZ2B-H3K14Ac peptide displacement | Potency, µM (highest dose often 114 µM), actives largely listed as inhibitors | 360,000 compounds, 4.4% hits | AID 504333; note: nearly all actives have a fitted effect of over 60% in size
#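 AlphaScreen displacement: compounds (up to 110uM) incubated 30 min at room temperature with a preformed 50 nM BAZ2B/50 nM biotinylated H3K14Ac peptide complex in PBS pH 7.4 with Tween-20. Donor and acceptor beads at 10 ug/mL final added, 20 min light-protected before reading.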
# L3MBTL1 inh = blocks human L3MBTL1; AID 485360; AlphaScreen L3MBTL1–H3K9me1 peptide binding; Q9Y468; 230,000 compounds, 0.66% hits; Potency, µM (top dose mostly 57.1 µM), most hits filed as inhibitors; note: nearly all actives have a fitted effect of over 60% in size
#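 Displacement of a biotinylated histone H3(1-15) peptide monomethylated at Lys9 (75 nM) from L3MBTL1 (50 nM) was measured by AlphaScreen after a 30 min room-temperature compound incubation; cefsulodin titration served as intraplate control.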
# G9a inh = inhibitors of human histone lysine methyltransferase G9a; Q96KQ7; G9a H3K9 monomethylation, AlphaScreen, 2 h; Potency, µM (highest dose often 102 µM), actives largely listed as inhibitors; 350,000 compounds, 8.8% hits; AID 504332; note: nearly all actives have a fitted effect of over 75% in size
# Target sequence (Q96KQ7 913-1193 limits assumed): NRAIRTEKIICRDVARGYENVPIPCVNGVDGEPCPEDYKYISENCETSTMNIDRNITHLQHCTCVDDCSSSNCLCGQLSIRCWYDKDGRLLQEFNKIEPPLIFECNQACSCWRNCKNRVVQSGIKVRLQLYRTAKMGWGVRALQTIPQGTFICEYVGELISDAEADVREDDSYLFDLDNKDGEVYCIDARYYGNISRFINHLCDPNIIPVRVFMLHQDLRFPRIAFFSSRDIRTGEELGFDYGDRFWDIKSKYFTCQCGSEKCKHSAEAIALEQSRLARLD
#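 Compounds were preincubated with 20 nM G9a for 15 min, after which biotinylated H3K9 peptide (500 nM) and SAM (20 uM) started a 2 h room-temperature reaction. Monomethylated product was quantified by antibody-based AlphaScreen chemiluminescence.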
# Sfp inh = inhibitors of Bacillus subtilis Sfp phosphopantetheinyl transferase | Q9F4F7 | Biochemical Sfp PPTase activity, qHTS | Potency, µM, most hits filed as inhibitors | 310,000 compounds, 3.5% hits | AID 1490;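 note: the enzyme is Sfp with the accession as filed and its product quenches rhodamine fluorescence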
#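 Compounds were incubated with enzyme (final 15 nM) for 15 min at room temperature before substrate addition started the reaction. Fluorescence at 525 nm excitation, 598 nm emission was recorded immediately and after 30 minutes.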
# JMJD2A Tudor inh = JMJD2A Tudor domain (human) inhibition. O75164. Potency, µM (titrated, usually from 114 µM), usual class: inhibitors. 390,000 compounds, 4.4% hits. AlphaScreen JMJD2A-Tudor / H3K4me3 peptide binding; note: nearly all actives have a fitted effect of over 50% in size
# A number is an active result; - = inactive; ? = inconclusive; . = no result given; ! = not confirmed by another sample; [ ] = remark or other dose. Calls come from the whole dose curve; as a rule, active = well fitted curve in the direction sought with a large enough effect; inconclusive = small, poorly fitted or top-dose-only effect, or another doubt; inactive = no such curve, though single readings can be large; an effect the other way counts as inactive or inconclusive.
SMILES,HP1b chromo inh,BAZ2B block,L3MBTL1 inh,G9a inh,Sfp inh,JMJD2A Tudor inh
Cc1nc2c(C)cccn2c1/C(O)=C1\C(=O)C(=O)N(CCN(C)C)C1c1ccccc1 (centres undefined),-,-,-,-[12.7 µM],-,-
O=S(=O)(c1ccccc1)N1CCC2(CCCN(c3ccccn3)C2)CC1,.,.,.,-[12.7 µM],-,.
Cc1c(I)c(=O)n(-c2ccccc2)n1C,.,.,.,-,-,.
NC(=O)C1(S(=O)(=O)c2ccccc2)CCCCC1,-,-,-,-,-,-
CCN(CCCCO)c1nc(C)nc2c1c(C)c(C)n2-c1c(C)cc(C)cc1C,.,.,.,.,-,.
CN(C)CC/C=C1/c2ccccc2Sc2c(O)cc(Cl)cc21,-,?,-,25µM,?,?
COc1ccc(-c2nc3sc(CCNC(=O)C(=O)Nc4cc(C)cc(C)c4)c(C)n3n2)cc1,-,-,.,-,.,-
O=C(NCCc1nc2ccccc2n1CCOc1ccc2ccccc2c1)C1CCCCC1,-,.,.,.,.,-
Cc1ccccc1C(=O)NCC(=O)NNC(=S)NC(=O)c1ccccc1C,-,-,-,10µM,-,?
Cc1ccc(Cl)cc1NC(=O)CN1C(=O)CCc2ccccc21,-,-,.,-,.,-
CCC(C)c1ccc(NC(=S)Nc2ccc(OC)c(OC)c2)cc1 (centres undefined),?,-,-,?,-,-
O=c1c(=O)n(-c2ccc(F)c(F)c2)ccn1Cc1ccc(F)cc1Cl,-,-,.,-,.,-
O=C(CSc1n[nH]c(-c2ccc(F)cc2)n1)NCCc1ccccc1,-,-,.,-,.,-
Cc1c(C(=O)O)cccc1-n1c(C)cc(C=O)c1C,-,?,?,45µM,-,50µM
CCC(=O)NNc1ncnc2c1cnn2-c1ccc(C)c(Cl)c1,-,-,.,-,.,-
O=c1cnc2cnc(Oc3cccc(Cl)c3)nc2n1C1CC1,.,.,.,-[12.7 µM],-,.
Cc1ccccc1C(=O)n1nc(-c2cccnc2)nc1NCc1ccc(F)cc1,-,-,.,?,.,-
COc1ccc(CC(=O)NCc2n[nH]c(=S)n2-c2ccccc2OC)cc1,-,.,.,35µM,-,14µM
O=C(O)c1cccc(N2C(=O)c3cccnc3C2=O)c1,-,-,.,-,-,-
CC/C(=N\NC(=O)c1ccc(N(C)C)cc1)c1ccccc1,-,-,-,28.2µM,-,?
Cc1ccc(OCc2nc(C#N)c(N3CCCCC3)o2)cc1,?,28µM,?,40µM,-,?
CCCCNc1cc(N2CCN(C3CCCCC3)CC2)c2noc3c2c1C(=O)c1ccccc1-3,-,5µM,.,?,.,?
O=C(NCc1ccccc1)c1cccc(NC(=O)c2ccco2)c1,-,-,-,-,-,-
Cc1ccc(NC(=O)N/C=C/c2ccco2)cc1C,-,-,-,32µM,-,?
O=c1cc(-c2ccccc2O)oc2cc(O)ccc12,.,.,.,.,-,.
SMILES,HP1b chromo inh,BAZ2B block,L3MBTL1 inh,G9a inh,Sfp inh,JMJD2A Tudor inh
CC(C)C(c1nnnn1C(C)(C)C)N1CCOCC1 (centres undefined),-,-,-,40µM,-,40µM
O=C(Nc1cccc(Cl)c1)c1ccc2nc(Cc3ccccc3)oc2c1,-,-,.,-,.,-
CCn1ccnc1CN1CCCC(CO)(Cc2cccc(OC)c2)C1 (centres undefined),-,89µM,-,-,-,-
CCOC(=O)COc1ccc(CC)cc1C(=O)c1ccn2nc(-c3ccc(Cl)cc3)cc2n1,-,-,.,-,.,-
Cc1ccccc1-n1c(SCc2c(C)noc2C)nnc1-c1ccncc1,-,-,-[11.4 µM],-[12.7 µM],-,-
O=C(N/N=C/c1cc(O)ccc1Br)c1cccnc1,-,7.08µM,?,.,-,44.7µM
O=C1NC(=S)S/C1=C\c1cc(Cl)cc(Cl)c1O,44.7µM,.,.,.,.,39.8µM
O=C(Nc1ccnn1C1CCN(C(=O)c2cccc(Cl)c2)CC1)C1CC1,-,-,.,.,-,-
CCCOc1ccccc1/C=C(\C#N)C(=O)Nc1cccc(C)n1,-,-,.,20µM,-,-
Cc1ccccc1-n1nc2c(c1NC(=O)c1cccc(F)c1)CS(=O)C2 (centres undefined),-,-,.,50.1µM,-,-
Clc1ccc(Nc2nc(-c3cccnc3)cs2)cc1,-,-,.,?,79.4µM,-
CC(C)=CCc1c(O)cc2c(c1O)C(=O)CC(c1ccccc1)O2 (centres undefined),-,.,.,.,.,-
Cc1ccc(Cl)cc1NC(=O)c1nnn(Cc2ccccc2)c1N,-,-,.,-,.,-
Cc1ccccc1-c1noc(-c2ccc(N3CCN(c4ccccc4)CC3)c([N+](=O)[O-])c2)n1,-,-,.,-,.,-
O=C(/C=C/c1ccco1)NC(=S)Nc1ccc(C(=O)O)cc1,71µM,32µM,.,10µM,56µM,35µM
CCOC(=O)CC(NC(=O)c1cc2cccc(OC)c2oc1=O)c1cccc([N+](=O)[O-])c1 (centres undefined),-,-,?,32µM,50µM,?
N#Cc1cc2c(nc1SCc1ccncc1)CCC2,-,-,-,3.16µM,50.1µM,22.4µM
Cc1cccn2c(=O)cc(CSc3nnc(NC(=O)COc4ccccc4)s3)nc12,-,28.2µM,-,-[12.7 µM],.,56.2µM
COC(=O)c1ccc2c(c1)C(C)(C)C(/C=C/c1ccc(OC)c(OC)c1OC)=[N+]2C,-,?,-,-[0.0925 µM],18µM,56µM
COC(=O)C1=CN(c2cccc(C)c2)C=C(C(=O)OC)C1c1cc(OC)c(O)c([N+](=O)[O-])c1,?,28µM,-,13µM,-,45µM
O=C(COC(=O)c1c[nH]c(=O)[nH]c1=O)Nc1ccccc1,-,-,-,-,-,-
COc1ccccc1CNC(=O)CSc1ccc(-c2ccccn2)nn1,-,8.9µM,.,-,-,32µM
NC(=S)n1[nH]c(-c2ccc([N+](=O)[O-])cc2)c(N=Nc2ccc(O)cc2)c1=O,?,50.1µM,.,56.2µM,-,?
CCC1CCCCN1C(=S)NC(=O)c1ccc(F)c(S(=O)(=O)N2CCOCC2)c1 (centres undefined),-,-,-,45µM,-,-
CCN(CC)c1ccc(NC(=O)c2cccc(F)c2)c(C)c1,-,-,-,28µM,-,?

# Bioassay records as filed in PubChem.
